# Assay results taken from PubChem BioAssay (NCATS).
# Inconclusive results are not listed. A call without a number means that no potency is given here. Values without a mark were called inactive. Calls of active or inactive are those of the source. Calls come from the whole dose curve; as a rule, active = well fitted curve in the direction sought with a large enough effect; inconclusive = small, poorly fitted or top-dose-only effect, or another doubt; inactive = no such curve, though single readings can be large; an effect the other way counts as inactive or inconclusive.
# What was measured:
# NIH3T3 = experiment: Cytotoxic Profiling of Annotated Libraries Using Quantitative High-Throughput Screening (AID 1296008); conditions: Five cell lines viability, CellTiter-Glo ATP luminescence, 48-72 h; max response: hits give low values; note: nearly all actives have a fitted effect of over 60% in size
# Outline: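 Cells exposed to compounds for 48 or 72 hr at 37 degrees Celsius. Viability read as ATP-coupled luminescence with CellTiter-Glo after 10 min at room temperature.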
# MCC-13 = experiment: qHTS assay to identify novel small-molecules to repurpose for Merkel cell carcinoma treatment (AID 1296009); conditions: MCC and control cell lines, CellTiter-Glo viability, 72 h; series mostly up to 46 µM; note: nearly all actives have a fitted effect of over 60% in size
# Outline: (§1)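 Dose-response viability screen; 72 hr exposure at 37 degree celsius; CellTiter-Glo added, 10 min room temperature, luminescence read; RLUs scaled between no-cell and DMSO wells.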
# MKL-2 = experiment: as above; conditions: MCC and control cell lines, CellTiter-Glo viability, 72 h; series mostly up to 46 µM
# Outline: as §1
# WaGa = experiment: as above; conditions: MCC and control cell lines, CellTiter-Glo viability, 72 h; series mostly up to 46 µM
# Outline: as §1
# HeLa = experiment: Primary qHTS to identify gynecologic anti-cancer compounds using libraries of approved drugs and bioactive compounds (AID 1345084); conditions: Gynecologic cancer cell panel viability, ATPlite luminescence, 48 h; series mostly up to 57.5 µM; note: nearly all actives have a fitted effect of over 55% in size
# Outline: (§2)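 Cytotoxicity screen measuring ATP content by luciferase luminescence. Each compound is applied at five concentrations for 48 h at 37 C with 5% CO2.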
# HACAT = experiment: qHTS assay to identify novel small-molecules to repurpose for Merkel cell carcinoma treatment (AID 1296009); conditions: MCC and control cell lines, CellTiter-Glo viability, 72 h; at 44.8 µM (top of the series) unless noted; note: nearly all actives have a fitted effect of over 60% in size
# Outline: as §1
# MCC-26 = experiment: as above; conditions: MCC and control cell lines, CellTiter-Glo viability, 72 h; series mostly up to 46 µM
# Outline: as §1
# MKL-1 = experiment: as above; conditions: MCC and control cell lines, CellTiter-Glo viability, 72 h; series mostly up to 46 µM
# Outline: as §1
# UISO = experiment: as above; conditions: MCC and control cell lines, CellTiter-Glo viability, 72 h; series mostly up to 46 µM
# Outline: as §1
# CAOV3 = experiment: Primary qHTS to identify gynecologic anti-cancer compounds using libraries of approved drugs and bioactive compounds (AID 1345084); conditions: Gynecologic cancer cell panel viability, ATPlite luminescence, 48 h; series mostly up to 57.5 µM; note: nearly all actives have a fitted effect of over 55% in size
# Outline: as §2
# CASKI = experiment: as above; conditions: Gynecologic cancer cell panel viability, ATPlite luminescence, 48 h; series mostly up to 57.5 µM
# Outline: as §2
# Es-2 = experiment: as above; conditions: Gynecologic cancer cell panel viability, ATPlite luminescence, 48 h; series mostly up to 57.5 µM
# Outline: as §2
# Hek293T [1] = experiment: as above; conditions: Gynecologic cancer cell panel viability, ATPlite luminescence, 48 h, control line for the selectivity index; series mostly up to 57.5 µM
# Outline: as §2
# JEG-3 = experiment: as above; conditions: Gynecologic cancer cell panel viability, ATPlite luminescence, 48 h; series mostly up to 57.5 µM
# Outline: as §2
# OV90 = experiment: as above; conditions: Gynecologic cancer cell panel viability, ATPlite luminescence, 48 h; series mostly up to 57.5 µM
# Outline: as §2
# SKOV3 = experiment: as above; conditions: Gynecologic cancer cell panel viability, ATPlite luminescence, 48 h; series mostly up to 57.5 µM
# Outline: as §2
# HEK293T [2] = experiment: qHTS assay to identify novel small-molecules to repurpose for Merkel cell carcinoma treatment (AID 1296009); conditions: MCC and control cell lines, CellTiter-Glo viability, 72 h; at 44.8 µM (top of the series) unless noted; note: nearly all actives have a fitted effect of over 60% in size
# Outline: as §1
# C33A = experiment: Primary qHTS to identify gynecologic anti-cancer compounds using libraries of approved drugs and bioactive compounds (AID 1345084); conditions: Gynecologic cancer cell panel viability, ATPlite luminescence, 48 h; series mostly up to 57.5 µM; note: nearly all actives have a fitted effect of over 55% in size
# Outline: as §2
# PA-1 = experiment: as above; conditions: Gynecologic cancer cell panel viability, ATPlite luminescence, 48 h; series mostly up to 57.5 µM
# Outline: as §2
# Potency is the fitted concentration of half-maximal effect.
Structure (SMILES),Potency (NIH3T3),Potency (MCC-13),Potency (MKL-2),Potency (WaGa),Potency (HeLa),outcome (HACAT),Potency (MCC-26),Potency (MKL-1),Potency (UISO),Potency (CAOV3),Potency (CASKI),Potency (Es-2),Potency (Hek293T [1]),Potency (JEG-3),Potency (OV90),Potency (SKOV3),outcome (HEK293T [2]),Potency (C33A),Potency (PA-1),max response (NIH3T3) [%]
COc1ccc(CCN2CCC(Nc3nc4ccccc4n3Cc3ccc(F)cc3)CC2)cc1,4.73 µM (active),23.7 µM (active),13.3 µM (active),21.1 µM (active),28.2 µM (active),–,–,–,–,–,–,–,–,–,–,–,–,–,–,–
CO/N=C1\CN(c2nc3c(cc2F)c(=O)c(C(=O)O)cn3C2CC2)CC1CN (stereo not drawn),–,inactive,inactive,inactive,inactive,inactive,inactive,inactive,inactive,inactive,inactive,inactive,inactive,inactive,inactive,inactive,–,–,–,–
Cc1c(F)c(N2CCNC(C)C2)cc2c1c(=O)c(C(=O)O)cn2C1CC1 (stereo not drawn),–,inactive,inactive,inactive,inactive,–,inactive,inactive,inactive,inactive,inactive,inactive,inactive,inactive,inactive,inactive,inactive,inactive,inactive,–
CC(=O)OCC(=O)NCCCOc1cccc(CN2CCCCC2)c1,–,inactive,inactive,inactive,inactive,–,inactive,inactive,inactive,inactive,inactive,inactive,inactive,inactive,inactive,–,inactive,inactive,inactive,–
Nc1nc2ncc(CNc3ccc(C(=O)N[C@@H](CCC(=O)O)C(=O)O)cc3)nc2c(=O)[nH]1,–,inactive,inactive,inactive,inactive,–,inactive,inactive,inactive,inactive,inactive,inactive,inactive,inactive,inactive,inactive,inactive,inactive,inactive,–
NCCC(O)(P(=O)(O)O)P(=O)(O)O,–,inactive,inactive,inactive,inactive,inactive,–,inactive,inactive,inactive,inactive,inactive,inactive,inactive,inactive,inactive,–,inactive,inactive,–
CC(C)=CCC1C(=O)N(c2ccccc2)N(c2ccccc2)C1=O,–,inactive,13.3 µM (active),–,inactive,–,–,–,–,–,inactive,inactive,inactive,inactive,inactive,inactive,–,inactive,inactive,-29
COc1ccc(OC)c(C(O)CNC(=O)CN)c1 (stereo not drawn),–,inactive,inactive,inactive,inactive,inactive,inactive,inactive,inactive,inactive,inactive,inactive,–,inactive,inactive,inactive,–,inactive,inactive,–
CCN(CC)CCOC(=O)C(c1ccccc1)C1CCCCC1 (stereo not drawn),–,inactive,–,inactive,inactive,inactive,inactive,inactive,inactive,inactive,inactive,inactive,inactive,inactive,–,inactive,–,inactive,inactive,–
CCOC(=O)/C=C(C)/C=C/C=C(C)/C=C/c1c(C)cc(OC)c(C)c1C,–,inactive,–,–,inactive,inactive,inactive,–,–,inactive,inactive,inactive,inactive,inactive,inactive,inactive,–,inactive,inactive,–
CN(C)C(=S)SC(=S)N(C)C,2.66 µM (active),2.99 µM (active),3.35 µM (active),–,inactive,–,–,–,1.19 µM (active),–,inactive,inactive,–,inactive,7.94 µM (active),11.2 µM (active),–,15.8 µM (active),–,–
CCN1CCC[C@H]1CNC(=O)c1c(OC)ccc(Br)c1OC,–,inactive,inactive,inactive,inactive,–,inactive,inactive,inactive,inactive,inactive,inactive,inactive,inactive,inactive,–,inactive,inactive,inactive,–
Cc1ccnc(NS(=O)(=O)c2ccc(N)cc2)n1,–,inactive,inactive,inactive,inactive,inactive,inactive,inactive,inactive,inactive,inactive,inactive,inactive,inactive,inactive,inactive,inactive,inactive,inactive,–
Oc1ccc(Cl)cc1Sc1cc(Cl)ccc1O,–,–,–,21.1 µM (active),–,–,inactive,21.1 µM (active),18.8 µM (active),inactive,inactive,–,–,–,inactive,inactive,–,–,–,-21.9
CC(=O)CC(c1ccc([N+](=O)[O-])cc1)c1c(O)c2ccccc2oc1=O (stereo not drawn),–,inactive,inactive,inactive,inactive,inactive,inactive,inactive,inactive,inactive,inactive,inactive,inactive,inactive,inactive,inactive,–,inactive,inactive,–
